Each structure is given as a SMILES string. Records with an inconclusive call do not appear. Unmarked numbers belong to inactive results. The call rests on the fitted dose curve; in most records, active means well fitted activation curve with a large enough effect in the signal ratio in the repeat runs (not every such curve was filed as active); inconclusive means weak or mixed curves; inactive means flat fitted curve, though single readings scatter; the % refers to the signal ratio.
On the % scale 0 is the no-effect control and ±100 the full control effect.

A short description of one test: qHTS assay to identify small molecule agonists of H2AX (AID 1224845). Particulars: CHO-K1 phospho-H2AX Ser139 HTRF, 3 h; series mostly up to 154 µM; activation (H2AX phosphorylation): at the top concentration. In outline:
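Wild-type CHO-K1 cells, plated overnight, exposed 3hr at 37C to 15 concentrations (0.76% DMSO final). Lysed, then HTRF anti-pH2AX (S139) cryptate and anti-H2AX-d2 antibodies, 24 hr room temperature; 665/620 nm emission read.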
For orientation: qHTS replaces the single test concentration by a dilution series.
`O=C(O)C[C@H](NC(=O)OCc1ccccc1)C(=O)O`: the “activation (H2AX phosphorylation)” value was -1.34%.

For the compound `CCCCCCCCCI`, the “activation (H2AX phosphorylation)” value is -0.486%.

As for `O=C=Nc1ccc(Cl)c(Cl)c1`, the “activation (H2AX phosphorylation)” value is -3.62%.

Turning to `O=C1C(=O)c2ccccc2C(O)=C1C1CCC(c2ccc(Cl)cc2)CC1` (stereo not given), the “activation (H2AX phosphorylation)” value is 7.96% [at 70.9 µM].

For the compound `C[C@@H](O)[C@H]1C(=O)N2C(C(=O)O)=C([C@H]3CCCO3)S[C@H]12`, the “activation (H2AX phosphorylation)” value is -4.59% [at 70.9 µM].

On to `c1ccc(C[n+]2cccc3ccccc32)cc1`, for which the “activation (H2AX phosphorylation)” value was -3.78%.

For `CN(C)CCN1C(=O)c2ccccc2N(C)c2ccccc21`, the “activation (H2AX phosphorylation)” value is -6% [at 70.9 µM].

With `CC(C)C=O`, the “activation (H2AX phosphorylation)” value was 1.43%.

As for `CCC1(CO)COCOC1`, the “activation (H2AX phosphorylation)” value is -0.015%.

Consider `Cc1cscn1`, for which the “activation (H2AX phosphorylation)” value is -1.8%.

Consider `C[C@H]1C[C@H](O)c2ccsc2S1(=O)=O`, for which the “activation (H2AX phosphorylation)” value is 1.82% [at 70.9 µM].

Regarding `O=C(/C=C/c1ccccc1)OCCc1ccccc1`, the “activation (H2AX phosphorylation)” value was -3.54%.

With `CC1(C)[C@H](C(=O)O)N2C(=O)C[C@H]2S1(=O)=O`, the “activation (H2AX phosphorylation)” value was -2.08% [at 70.9 µM].

With `CC=C(Cl)Cl`, the “activation (H2AX phosphorylation)” value was -0.517%.

Take `COC(=O)[C@H]1[C@H]2C[C@@H]3c4[nH]c5cc(OC)ccc5c4CCN3C[C@H]2C[C@@H](OC(=O)/C=C/c2ccc(O)c(OC)c2)[C@@H]1OC`: the “activation (H2AX phosphorylation)” value is -2.56% [at 70.9 µM].

Take `NCCNCCO`: the “activation (H2AX phosphorylation)” value was 0.828%.

`N#CCc1ccc(Cl)cc1Cl`: the “activation (H2AX phosphorylation)” value was -1.68%.

Regarding `CCCCC(CC)CN` (stereo not given), the “activation (H2AX phosphorylation)” value is -1.27%.

For `CC(CN(C)C)C(C)(O)Cc1ccc(Cl)cc1` (stereo not given), the “activation (H2AX phosphorylation)” value was 0.459% [at 70.9 µM].

In the case of `C[C@@]12CCC[C@H]1[C@@H]1CC[C@H]3C[C@@H](O)CC[C@]3(C)[C@H]1CC2`, the “activation (H2AX phosphorylation)” value is -4.58% [at 70.9 µM].

`C[C@]1(Cn2ccnn2)[C@H](C(=O)O)N2C(=O)C[C@H]2S1(=O)=O`: the “activation (H2AX phosphorylation)” value was 0.614% [at 70.9 µM].

Turning to `Cc1ccccc1N=C(N)Nc1ccccc1C`, the “activation (H2AX phosphorylation)” value is -0.835%.

Take `O=C(O)c1ccc(OCCCOc2ccc(C(=O)O)cc2)cc1`: the “activation (H2AX phosphorylation)” value is -0.956% [at 70.9 µM].

On to `CC1(C)S[C@@H]2[C@H](NC(=O)C(c3ccccc3)S(=O)(=O)O)C(=O)N2[C@H]1C(=O)O` (stereo not given in full), for which the “activation (H2AX phosphorylation)” value was -0.297% [at 70.9 µM].

In the case of `NC(=O)c1ccncc1`, the “activation (H2AX phosphorylation)” value is -1.69%.

Regarding `CO[C@]1(NC(=O)CSC(F)F)C(=O)N2C(C(=O)O)=C(CSc3nnnn3CCO)CO[C@H]21`, the “activation (H2AX phosphorylation)” value is 0.318% [at 70.9 µM].

With `CCCCN(CCN(CCCC)C(=O)N1CCOCC1)C(=O)N1CCOCC1`, the “activation (H2AX phosphorylation)” value was 5.39% [at 70.9 µM].

Regarding `O=C1CCCCCCCCCCOCCCCO1`, the “activation (H2AX phosphorylation)” value was 7.14%.

As for `C=C(C)C(=O)OCCOCCOC(=O)C(=C)C`, the “activation (H2AX phosphorylation)” value is -1.81%.

As to `COC(=O)C1=C(C)NC(C)=C(C(=O)O[C@@H]2CCCN(Cc3ccccc3)C2)[C@@H]1c1cccc([N+](=O)[O-])c1`, the “activation (H2AX phosphorylation)” value was -1.34% [at 70.9 µM].

As for `CCCCCC[C@@H](O)C/C=C\CCCCCCCC(=O)OCC(O)CO` (stereo not given in full), the “activation (H2AX phosphorylation)” value was -2.82%.

As for `Cc1c(C)c2c(c(C)c1OC(=O)CCC(=O)OCCO)CC[C@@](C)(CCC[C@H](C)CCC[C@H](C)CCCC(C)C)O2`, the “activation (H2AX phosphorylation)” value is -0.75% [at 70.9 µM].

With `O=C(Cn1ccnc1[N+](=O)[O-])NCCO`, the “activation (H2AX phosphorylation)” value was -1.36% [at 70.9 µM].

On to `Cc1ccccc1S`, for which the “activation (H2AX phosphorylation)” value was -2.02% [at 70.9 µM].

With `CC[N+](CC)(CCNC(=O)C(=O)NCC[N+](CC)(CC)Cc1ccccc1Cl)Cc1ccccc1Cl`, the “activation (H2AX phosphorylation)” value is -0.99% [at 70.9 µM].

In the case of `C=C1CCC2CC1C2(C)C` (stereo not given), the “activation (H2AX phosphorylation)” value was -3.07%.

For `CCCCCCC(C)(C)C(=O)O`, the “activation (H2AX phosphorylation)” value is 2.02%.

On to `Cc1ccc(C(C)(C)O)cc1`, for which the “activation (H2AX phosphorylation)” value is -0.0235%.

Turning to `CCCCCC#CC(=O)OC`, the “activation (H2AX phosphorylation)” value was 0.699%.

Consider `CCCCCCCC/C=C\CCCCCCCCO`, for which the “activation (H2AX phosphorylation)” value is -2.5%.

A further test is described as follows: qHTS assay to identify small molecule agonists of the hypoxia (HIF-1) signaling pathway (AID 1224846). Particulars: HRE-bla ME-180 cells, beta-lactamase ratio, 17 h; series mostly up to 76.8 µM; activation: at the top concentration. In outline:
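Compounds from the Tox21 10K library, dissolved in DMSO, are tested for induction of a hypoxia response element–controlled beta-lactamase reporter in ME-180 cells. Exposure lasts 17 hrs at 37C after a 5 hr settling period, followed by CCF4-AM FRET substrate.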
As to `O=C(O)C[C@H](NC(=O)OCc1ccccc1)C(=O)O`, the “activation” value is -1.31%.

Consider `CCCCCCCCCI`, for which the “activation” value is 0.227%.

As to `O=C=Nc1ccc(Cl)c(Cl)c1`, the “activation” value was 0.363%.

On to `O=C1C(=O)c2ccccc2C(O)=C1C1CCC(c2ccc(Cl)cc2)CC1` (stereo not given), for which the “activation” value is 0.445% [at 35.5 µM].

Regarding `C[C@@H](O)[C@H]1C(=O)N2C(C(=O)O)=C([C@H]3CCCO3)S[C@H]12`, the “activation” value is -1.45% [at 35.5 µM].

On to `c1ccc(C[n+]2cccc3ccccc32)cc1`, for which the “activation” value was 1.79%.

For `CN(C)CCN1C(=O)c2ccccc2N(C)c2ccccc21`, the “activation” value was 0.568% [at 35.5 µM].

With `CC(C)C=O`, the “activation” value is 0.11%.

As for `CCC1(CO)COCOC1`, the “activation” value was -0.999%.

In the case of `Cc1cscn1`, the “activation” value is -0.18%.

With `C[C@H]1C[C@H](O)c2ccsc2S1(=O)=O`, the “activation” value was -0.682% [at 35.5 µM].

As for `O=C(/C=C/c1ccccc1)OCCc1ccccc1`, the “activation” value is -0.854%.

Consider `CC1(C)[C@H](C(=O)O)N2C(=O)C[C@H]2S1(=O)=O`, for which the “activation” value was -1.07% [at 35.5 µM].

Turning to `CC=C(Cl)Cl`, the “activation” value is 0.794%.

As for `COC(=O)[C@H]1[C@H]2C[C@@H]3c4[nH]c5cc(OC)ccc5c4CCN3C[C@H]2C[C@@H](OC(=O)/C=C/c2ccc(O)c(OC)c2)[C@@H]1OC`, the “activation” value was 4.56% [at 35.5 µM].

In the case of `NCCNCCO`, the “activation” value is -0.138%.

As for `N#CCc1ccc(Cl)cc1Cl`, the “activation” value is -1.34%.

Take `CCCCC(CC)CN` (stereo not given): the “activation” value was 0%.

`CC(CN(C)C)C(C)(O)Cc1ccc(Cl)cc1` (stereo not given): the “activation” value was -0.382% [at 35.5 µM].

For the compound `C[C@@]12CCC[C@H]1[C@@H]1CC[C@H]3C[C@@H](O)CC[C@]3(C)[C@H]1CC2`, the “activation” value is -1.38% [at 35.5 µM].

Consider `C[C@]1(Cn2ccnn2)[C@H](C(=O)O)N2C(=O)C[C@H]2S1(=O)=O`, for which the “activation” value is -1.34% [at 35.5 µM].

In the case of `Cc1ccccc1N=C(N)Nc1ccccc1C`, the “activation” value was 0.0807%.

As to `O=C(O)c1ccc(OCCCOc2ccc(C(=O)O)cc2)cc1`, the “activation” value is -0.933% [at 35.5 µM].

Take `CC1(C)S[C@@H]2[C@H](NC(=O)C(c3ccccc3)S(=O)(=O)O)C(=O)N2[C@H]1C(=O)O` (stereo not given in full): the “activation” value is 0.224% [at 35.5 µM].

For `NC(=O)c1ccncc1`, the “activation” value is -0.99%.

On to `CO[C@]1(NC(=O)CSC(F)F)C(=O)N2C(C(=O)O)=C(CSc3nnnn3CCO)CO[C@H]21`, for which the “activation” value is -0.112% [at 35.5 µM].

On to `CCCCN(CCN(CCCC)C(=O)N1CCOCC1)C(=O)N1CCOCC1`, for which the “activation” value is -1.33% [at 35.5 µM].

For `O=C1CCCCCCCCCCOCCCCO1`, the “activation” value was 2.06%.

As to `C=C(C)C(=O)OCCOCCOC(=O)C(=C)C`, the “activation” value was 0.455%.

`COC(=O)C1=C(C)NC(C)=C(C(=O)O[C@@H]2CCCN(Cc3ccccc3)C2)[C@@H]1c1cccc([N+](=O)[O-])c1`: the “activation” value is 2.04% [at 35.5 µM].

`CCCCCC[C@@H](O)C/C=C\CCCCCCCC(=O)OCC(O)CO` (stereo not given in full): the “activation” value was 3.87%.

In the case of `Cc1c(C)c2c(c(C)c1OC(=O)CCC(=O)OCCO)CC[C@@](C)(CCC[C@H](C)CCC[C@H](C)CCCC(C)C)O2`, the “activation” value is 0.845% [at 35.5 µM].

Take `O=C(Cn1ccnc1[N+](=O)[O-])NCCO`: the “activation” value is -1.11% [at 35.5 µM].

Regarding `Cc1ccccc1S`, the “activation” value is -0.109% [at 35.5 µM].

Take `CC[N+](CC)(CCNC(=O)C(=O)NCC[N+](CC)(CC)Cc1ccccc1Cl)Cc1ccccc1Cl`: the “activation” value is -2.26% [at 35.5 µM].

Regarding `C=C1CCC2CC1C2(C)C` (stereo not given), the “activation” value was 0.0834%.

`CCCCCCC(C)(C)C(=O)O`: the “activation” value is 0.0566%.

Regarding `Cc1ccc(C(C)(C)O)cc1`, the “activation” value is -0.565%.

In the case of `CCCCCC#CC(=O)OC`, the “activation” value was 1.72%.

For the compound `CCCCCCCC/C=C\CCCCCCCCO`, the “activation” value was 0.161%.

The values above are taken from PubChem BioAssay (Tox21).
